Measurements from PubChem BioAssay AID1159580 (chemical genetic matrix, 2015).
Where “and” joins values, the source holds several entries; their conditions need not be identical. Equal entries are not always repeated. The campaign covered roughly 5,500 compounds. About 2,000 (36%) were called active. Roughly 18% stayed inconclusive and do not appear here. Cut-off read from the data, not from the text of the source: active = normalized growth mostly below about 0.91 (no sharp cut-off); inconclusive = no clear call, values can overlap the other calls; inactive = mostly above about 0.92. Some of the results follow.

Assay: chemical genetic growth profiling, strain panel (AID 1159580);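 note: tested at 20 µM; growth read once vehicle control cultures reached saturation at 30 °C; 1 = growth at the plate median or of vehicle wells; lower values mean less growth of the strain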
Settings: S. cerevisiae deletion strains, growth OD

Measured: normalized growth

C=C(C)[C@H]1Cc2c(ccc3c2O[C@@H]2COc4cc(OC)c(OC)cc4[C@@H]2C3=O)O1
active: locus YBR009C, strain hhf1, active compounds read low 0.892 | locus YER110C, active compounds read low 1.11 [resistant] | locus YJL164C, strain tpk1, active compounds read low 0.917 | locus YLR262C, strain YPT6 (second series), active compounds read low 0.83 | locus YNL071W, strain lat1, active compounds read low 0.894
inactive: locus YAL013W, strain DEP1, active compounds read low 1.01 | locus YAL021C, strain ccr4, active compounds read low 0.993 | locus YAL026C, strain drs2, active compounds read low 0.962 | locus YAL030W, strain snc1, active compounds read low 0.982 | locus YBL061C, strain skt5, active compounds read low 0.994 | locus YBR021W, strain FUR4, active compounds read low 0.975 | locus YBR023C, strain chs3, active compounds read low 0.962 | locus YBR171W, strain sec66, active compounds read low 0.979 | locus YBR229C, strain ROT2, active compounds read low 1.01 | locus YBR231C, strain swc5, active compounds read low 1 | locus YBR279W, strain paf1, active compounds read low 1.06 | locus YCL011C, strain gbp2, active compounds read low 0.936 | locus YCL016C, strain dcc1, active compounds read low 0.926 | locus YCL029C, strain bik1, active compounds read low 1.03 | locus YCL061C, strain MRC1, active compounds read low 1 | locus YCL069W, strain vba3, active compounds read low 0.997 | locus YCR088W, strain abp1, active compounds read low 1.03 | locus YDL005C, strain med2, active compounds read low 0.99 | locus YDL035C, strain GPR1, active compounds read low 0.956 | locus YDL040C, strain nat1, active compounds read low 0.986 | locus YDL074C, strain BRE1, active compounds read low 0.926 | locus YDL101C, strain DUN1, active compounds read low 0.992 | locus YDL185W, strain tfp1, active compounds read low 1.02 | locus YDL192W, strain arf1, active compounds read low 1.02 | locus YDR001C, strain nth1, active compounds read low 1.01 | locus YDR069C, strain doa4, active compounds read low 0.991 | locus YDR101C, strain arx1, active compounds read low 1 | locus YDR137W, strain rgp1, active compounds read low 0.853 | locus YDR159W, strain sac3, active compounds read low 0.984 | locus YDR162C, strain NBP2, active compounds read low 0.966 | locus YDR195W, strain ref2 1.13 | locus YDR297W, strain sur2, active compounds read low 0.966 | locus YDR318W, strain mcm21, active compounds read low 1 | locus YDR334W, strain swr1, active compounds read low 1.04 | locus YDR335W, strain msn5, active compounds read low 1 | locus YDR388W, active compounds read low 1.01 | locus YDR392W, strain spt3, active compounds read low 0.762 | locus YDR502C, strain sam2, active compounds read low 1 | locus YEL003W, strain gim4, active compounds read low 0.981 | locus YEL037C, strain rad23, active compounds read low 1.02 | locus YEL061C, strain CIN8 (second series), active compounds read low 1.03 | locus YEL061C, strain CIN8, active compounds read low 1 | locus YER015W, strain faa2, active compounds read low 0.982 | locus YER016W, strain bim1, active compounds read low 0.986 | locus YER111C, strain swi4, active compounds read low 1.02 | locus YER155C, strain BEM2 (second series), active compounds read low 1.07 | locus YER155C, strain BEM2, active compounds read low 1 | locus YER167W, strain BCK2, active compounds read low 0.966 | locus YFR010W, strain ubp6, active compounds read low 1.01 | locus YGL078C, strain dbp3, active compounds read low 1.01 | locus YGL086W, strain mad1, active compounds read low 0.993 | locus YGL167C, strain pmr1, active compounds read low 0.97 | locus YGL173C, strain kem1, active compounds read low 0.98 | locus YGL227W, strain vid30, active compounds read low 1.01 | locus YGL240W, strain doc1, active compounds read low 0.999 | locus YGL248W, strain PDE1, active compounds read low 0.993 | locus YGL253W, strain hxk2, active compounds read low 0.964 | locus YGR135W, strain pre9, active compounds read low 0.996 | locus YGR229C, strain SMI1, active compounds read low 0.924 | locus YGR252W, strain gcn5, active compounds read low 0.914 | locus YHR013C, strain ard1, active compounds read low 1 | locus YHR027C, strain rpn1, active compounds read low 0.975 | locus YHR030C, strain SLT2, active compounds read low 1.01 and 0.915 | locus YHR079C, strain IRE1 (second series), active compounds read low 1.02 | locus YHR079C, strain IRE1, active compounds read low 0.95 | locus YHR094C, strain hxt1, active compounds read low 1.02 | locus YHR129C, strain ARP1, active compounds read low 1.01 | locus YHR142W, strain chs7, active compounds read low 0.972 | locus YHR200W, strain rpn10, active compounds read low 0.996 | locus YIL066C, strain RNR3, active compounds read low 0.968 | locus YIL073C, strain SPO22, active compounds read low 1.04 | locus YIL125W, strain kgd1, active compounds read low 1.01 | locus YIR030C, strain dcg1, active compounds read low 1.02 | locus YJL092W, strain hpr5, active compounds read low 1.01 | locus YJL095W, strain BCK1 (second series), active compounds read low 0.967 | locus YJL095W, strain BCK1, active compounds read low 0.958 and 0.936 | locus YJL115W, strain asf1, active compounds read low 1.02 | locus YJL129C, strain trk1, active compounds read low 0.901 | locus YJL134W, strain LCB3, active compounds read low 1.01 | locus YJL154C, strain vps35, active compounds read low 1 | locus YJL166W, strain qcr8, active compounds read low 0.932 | locus YJL168C, strain set2, active compounds read low 1.04 | locus YJL187C, strain SWE1 (second series), active compounds read low 0.982 | locus YJL187C, strain SWE1, active compounds read low 0.993 | locus YJR043C, strain POL32, active compounds read low 0.973 | locus YJR066W, strain TOR1, active compounds read low 0.851 | locus YJR075W, strain HOC1, active compounds read low 0.983 | locus YKL009W, strain mrt4, active compounds read low 1.03 | locus YKL068W, active compounds read low 1 | locus YKL085W, strain MDH1 (second series), active compounds read low 1 | locus YKL085W, strain MDH1, active compounds read low 1 | locus YKL160W, strain elf1, active compounds read low 0.95 | locus YKL190W, strain CNB1, active compounds read low 1 | locus YKR001C, strain vps1, active compounds read low 0.947 | locus YKR026C, strain gcn3, active compounds read low 1 | locus YKR091W, strain srl3, active compounds read low 0.991 | locus YLL001W, strain dnm1, active compounds read low 0.983 | locus YLL026W, active compounds read low 0.976 | locus YLL041C, strain sdh2, active compounds read low 0.99 | locus YLR027C, strain aat2, active compounds read low 0.978 | locus YLR039C, strain RIC1, active compounds read low 0.936 | locus YLR058C, strain SHM2, active compounds read low 1.01 | locus YLR102C, strain apc9, active compounds read low 1.02 | locus YLR113W, strain HOG1, active compounds read low 0.968 | locus YLR221C, strain rsa3, active compounds read low 0.921 | locus YLR258W, strain gsy2, active compounds read low 0.958 | locus YLR262C, strain YPT6, active compounds read low 0.99 | locus YLR268W, strain sec22, active compounds read low 0.978 | locus YLR320W, strain mms22, active compounds read low 0.891 | locus YLR330W, strain CHS5, active compounds read low 1.02 | locus YLR342W, strain FKS1 (second series), active compounds read low 1.02 | locus YLR342W, strain FKS1, active compounds read low 1.01 | locus YLR357W, strain rsc2, active compounds read low 1.09 | locus YLR370C, strain arc18, active compounds read low 0.975 | locus YLR371W, strain rom2, active compounds read low 1.02 | locus YLR384C, strain iki3, active compounds read low 1.03 | locus YLR418C, strain cdc73, active compounds read low 0.917 | locus YML016C, strain PPZ1, active compounds read low 1.01 | locus YML032C, strain rad52, active compounds read low 1.01 | locus YML120C, strain ndi1, active compounds read low 0.95 | locus YML124C, strain tub3, active compounds read low 1.01 | locus YMR058W, strain fet3, active compounds read low 0.994 | locus YMR078C, strain ctf18, active compounds read low 1.01 | locus YMR125W, strain sto1, active compounds read low 1.05 | locus YMR129W, active compounds read low 1 | locus YMR205C, strain PFK2, active compounds read low 0.929 | locus YMR223W, strain ubp8, active compounds read low 1 | locus YMR231W, strain pep5, active compounds read low 0.983 | locus YMR307W, strain GAS1, active compounds read low 1 | locus YNL067W, strain RPL9B, active compounds read low 0.987 | locus YNL128W, strain TEP1, active compounds read low 0.995 | locus YNL183C, strain NPR1, active compounds read low 0.886 | locus YNL209W, strain ssb2, active compounds read low 0.979 | locus YNL233W, strain BNI4, active compounds read low 0.976 | locus YNL248C, strain rpa49, active compounds read low 1.06 | locus YNL250W, strain rad50, active compounds read low 1.02 | locus YNL271C, strain bni1, active compounds read low 1.02 | locus YNL298W, strain CLA4, active compounds read low 1.01 | locus YNL307C, strain MCK1, active compounds read low 0.962 | locus YNL322C, strain KRE1 (second series), active compounds read low 0.991 | locus YNL322C, strain KRE1, active compounds read low 1 | locus YNR049C, strain mso1, active compounds read low 1.01 | locus YNR052C, strain pop2, active compounds read low 1.01 | locus YOL006C, strain TOP1, active compounds read low 0.944 | locus YOL012C, strain htz1 0.818 | locus YOL147C, strain pex11, active compounds read low 1.03 | locus YOR001W, strain rrp6, active compounds read low 0.967 | locus YOR061W, strain CKA2, active compounds read low 1 | locus YOR069W, strain VPS5, active compounds read low 1 | locus YOR070C, strain gyp1, active compounds read low 0.961 | locus YOR080W, strain dia2, active compounds read low 0.994 | locus YOR083W, strain WHI5, active compounds read low 0.969 | locus YOR106W, strain vam3, active compounds read low 0.974 | locus YOR136W, strain idh2, active compounds read low 1.01 | locus YOR144C, strain elg1, active compounds read low 1 | locus YOR184W, strain ser1, active compounds read low 0.952 | locus YOR231W, strain MKK1, active compounds read low 0.94 | locus YOR265W, strain rbl2, active compounds read low 0.973 | locus YOR270C, strain vph1, active compounds read low 0.853 | locus YOR290C, strain snf2, active compounds read low 0.985 | locus YOR316C, strain cot1, active compounds read low 1.01 | locus YPL051W, strain arl3, active compounds read low 0.963 | locus YPL055C, strain LGE1, active compounds read low 0.942 | locus YPL078C, strain atp4, active compounds read low 1.03 | locus YPL106C, strain sse1, active compounds read low 0.977 | locus YPL240C, strain hsp82, active compounds read low 0.975 | locus YPL241C, strain CIN2, active compounds read low 1.01 | locus YPL256C, strain CLN2, active compounds read low 0.942 | locus YPR119W, strain clb2, active compounds read low 1.01 | locus YPR141C, strain kar3, active compounds read low 1.04 | locus YPR163C, strain tif3, active compounds read low 0.933 | locus YPR167C, strain met16, active compounds read low 1 | strain wtn01, active compounds read low 1.03
